This note sets out measurements from PubChem BioAssay (NCATS).

Values joined by “and” are separate entries in the source; they are usually repeats but may differ in a detail not shown here. Identical values can stand only once. A number with no mark means an inactive call. Records with an inconclusive call do not appear. Active and inactive are the calls of the source. Unless noted, calls follow the shape of the dose curve; as a rule, active = well fitted curve in the direction sought with a large enough effect; inconclusive = small, poorly fitted or top-dose-only effect, or another doubt; inactive = no such curve, though single readings can be large; an effect the other way counts as inactive or inconclusive.

The subject of one assay is WaGa. Kind of assay: qHTS assay to identify novel small-molecules to repurpose for Merkel cell carcinoma treatment (AID 1296009). Also: nearly all actives have a fitted effect of over 60% in size. Also: potency is read from the fitted curve at half-maximal effect. The conditions noted are these: MCC and control cell lines, CellTiter-Glo viability, 72 h; series mostly up to 46 µM. The gist of the method: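 After compound transfer in DMSO, plates were kept 72 hr at 37 degree celsius. Luminescent ATP signal from CellTiter-Glo served as viability measure, normalized against DMSO and no-cell controls.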
(In general: Quantitative high-throughput screening tests each substance at several concentrations.)

The next assay concerns C33A. Kind of assay: Primary qHTS to identify gynecologic anti-cancer compounds using libraries of approved drugs and bioactive compounds (AID 1345084). Also: % is scaled to controls: 0 for no effect and ±100 for the full control effect; nearly all actives have a fitted effect of over 55% in size. The conditions noted are these: Gynecologic cancer cell panel viability, ATPlite luminescence, 48 h; series mostly up to 57.5 µM. The gist of the method:
(§1)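 ATP-based viability (ATPlite), 1,000 cells/well, 16 h pre-incubation, 48 h compound at 37 C, 5% CO2, 15 min RT before read.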

The test system of another assay is CAOV3. The assay is described as above. To be noted: Gynecologic cancer cell panel viability, ATPlite luminescence, 48 h; series mostly up to 57.5 µM. The gist of the method:
as §1
In general terms: ATP-based viability assays read luminescence as a measure of living cells.

The test system of a further assay is CASKI. The assay is described as above. To be noted: Gynecologic cancer cell panel viability, ATPlite luminescence, 48 h; series mostly up to 57.5 µM. The gist of the method: as §1
In a further assay the test system is Es-2. Described as above. To be noted: Gynecologic cancer cell panel viability, ATPlite luminescence, 48 h; series mostly up to 57.5 µM. The gist of the method:
as §1

The next assay relates to HeLa. The assay is described as above. To be noted: Gynecologic cancer cell panel viability, ATPlite luminescence, 48 h; series mostly up to 57.5 µM. The gist of the method: as §1
In another assay the test system is JEG-3. The description is as above. The conditions noted are these: Gynecologic cancer cell panel viability, ATPlite luminescence, 48 h; series mostly up to 57.5 µM. The gist of the method: as §1
The test system of another assay is OV90. The assay is described as above. To be noted: Gynecologic cancer cell panel viability, ATPlite luminescence, 48 h; series mostly up to 57.5 µM. The gist of the method: as §1
In another assay the test system is PA-1. Described as above. To be noted: Gynecologic cancer cell panel viability, ATPlite luminescence, 48 h; series mostly up to 57.5 µM. The gist of the method:
as §1

For a further assay, the system named is SKOV3. Described as above. To be noted: Gynecologic cancer cell panel viability, ATPlite luminescence, 48 h; series mostly up to 57.5 µM. The gist of the method:
as §1

A further assay relates to Tov-21-G. Described as above. To be noted: Gynecologic cancer cell panel viability, ATPlite luminescence, 48 h; series mostly up to 57.5 µM. The gist of the method: as §1
In a further assay the test system is Tov112D. Described as above. To be noted: Gynecologic cancer cell panel viability, ATPlite luminescence, 48 h; series mostly up to 57.5 µM. The gist of the method: as §1
A short description of assay [1]: Drug repurposing screens with cells derived from glioblastoma tumor samples (AID 1345199). Also: nearly all actives have a fitted effect of over 40% in size. Also: potency is read from the fitted curve at half-maximal effect. As to activity, negative = cell killing: % is scaled to controls: 0 for no effect and ±100 for the full control effect. To be noted: GBM patient neurospheres viability, ATP luminescence, 48 h. The gist of the method:
(§2)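 Four patient lines of CD133+ GBM neurospheres were screened at several concentrations; hits were retested in those lines plus three slower-growing GBM lines, using 48-hour treatment and ATP-based viability.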

The next assay relates to Hek293T. Kind of assay: Primary qHTS to identify gynecologic anti-cancer compounds using libraries of approved drugs and bioactive compounds (AID 1345084). Also: % is scaled to controls: 0 for no effect and ±100 for the full control effect; nearly all actives have a fitted effect of over 55% in size. To be noted: Gynecologic cancer cell panel viability, ATPlite luminescence, 48 h, control line for the selectivity index; series mostly up to 57.5 µM. The gist of the method:
as §1

In a further assay the test system is astro. Kind of assay: Drug repurposing screens with cells derived from glioblastoma tumor samples (AID 1345199). Also: nearly all actives have a fitted effect of over 40% in size. Also: potency is read from the fitted curve at half-maximal effect. As to activity, negative = cell killing: % is scaled to controls: 0 for no effect and ±100 for the full control effect. To be noted: viability, ATP luminescence, 48 h; series mostly up to 45.9 µM. The gist of the method: as §2
Assay [2] deals with Nuclear receptor subfamily 1 group I member 2 (Rattus norvegicus) (UniProt Q9R1A7). Kind of assay: qHTS assay for small molecule activators of the rat pregnane X receptor (rPXR) signaling pathway (AID 651751; call rule not given here; also: 0% is about no effect). To be noted: rPXR reporter cells, luciferase (One-Glo), 24 h.
Nuclear receptor subfamily 1 group I member 2 (Rattus norvegicus), sequence (Q9R1A7 whole entry, looked up): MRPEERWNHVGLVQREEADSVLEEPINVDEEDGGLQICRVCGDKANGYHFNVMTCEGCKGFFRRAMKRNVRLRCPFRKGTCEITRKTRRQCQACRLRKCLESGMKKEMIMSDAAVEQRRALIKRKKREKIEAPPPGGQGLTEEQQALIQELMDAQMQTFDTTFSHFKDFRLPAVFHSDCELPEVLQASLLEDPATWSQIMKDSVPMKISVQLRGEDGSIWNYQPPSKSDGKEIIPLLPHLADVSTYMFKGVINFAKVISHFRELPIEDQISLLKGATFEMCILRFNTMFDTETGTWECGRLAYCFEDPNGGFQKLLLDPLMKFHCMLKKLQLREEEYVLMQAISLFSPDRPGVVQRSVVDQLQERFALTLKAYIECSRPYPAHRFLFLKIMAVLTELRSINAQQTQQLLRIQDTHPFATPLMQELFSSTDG
Assay [3] is described as follows: qHTS assay for small molecule activators of the human pregnane X receptor (PXR) signaling pathway (AID 720659; call rule not given here; also: 0% is about no effect).
[4] abbreviates: at 45.9 µM (top of the series), tumour line B.
[5] abbreviates: at 45.9 µM (top of the series), tumour line D.
Where [6] appears, read: at 46 µM (top of the series), tumour line A.
The mark [7] stands for this setting: at 46.1 µM (top of the series), tumour line C.

With `CN1CCN(c2cc3c(nn2)Oc2ccccc2N3C)CC1`, the Potency result with WaGa, in the assay with C33A, in the assay with CAOV3, with CASKI, with Es-2 and in the assay on HeLa was “inactive” throughout. Moreover, the Potency result in the assay on JEG-3, in the assay on OV90, in the assay with PA-1, in the assay on SKOV3, in the assay with Tov-21-G and in the assay with Tov112D was “inactive” in each case. Further, the activity, negative = cell killing in [1] (setting [4]) is -7.46%. For the same compound, in [1] (tumour line A), the Potency is 11.2 µM (active).

For `CCCCCCCCCCCCCCCCCC(=O)O`, the Potency entry with WaGa, with C33A, in the assay with CAOV3, in the assay on CASKI, with Es-2 and in the assay on HeLa was “inactive” each time. In addition, the Potency entry in the assay on Hek293T, in the assay on JEG-3, in the assay on OV90, in the assay on PA-1, with SKOV3 and in the assay with Tov-21-G was “inactive” throughout. In addition, the Potency result in the assay on Tov112D and in the assay on astro was “inactive” in each case. Moreover, the activity, negative = cell killing was -6.65% in assay [1] (setting [4]), -11.1% in assay [1] (setting [5]), -19.5% in assay [1] (setting [6]) and -22.7% in assay [1] (setting [7]). For the same compound, in assay [2], the max response is 1.24% and 3.12% and 0.368%. The compound was classed as inactive in assay [3].

Turning to `Oc1c(Br)cc(Br)c2cccnc12`, the Potency with WaGa was 11.9 µM (active). Also, the Potency entry in the assay with C33A, with CAOV3, in the assay with CASKI, in the assay with HeLa and with JEG-3 was “inactive” in each case.

Take `C=CCCCCCCCCC(=O)O`: the Potency entry in the assay with WaGa, with C33A, in the assay on CAOV3, in the assay with CASKI, with Es-2 and in the assay on HeLa was “inactive” throughout. Besides, the Potency entry with Hek293T, in the assay on JEG-3, in the assay on OV90, in the assay with PA-1, in the assay on SKOV3 and in the assay with Tov-21-G was “inactive” throughout. The Potency entry in the assay on Tov112D is “inactive”. The activity, negative = cell killing is -14.2% in assay [1] (setting [4]), -8.73% in assay [1] (setting [5]), -10.4% in [1] (setting [6]) and 6.77% in [1] (setting [7]). Further, in assay [2], the max response was 0.475%. In addition, the call in [3] was inactive.

`CCCCCCOc1ccccc1C(N)=O`: the Potency result in the assay on C33A, in the assay on CAOV3, with CASKI, in the assay with Es-2, in the assay with HeLa and with Hek293T was “inactive” each time. Further, the Potency result in the assay on JEG-3, with OV90, in the assay on PA-1, with SKOV3, in the assay with Tov-21-G and in the assay on Tov112D was “inactive” in each case. For the same compound, in assay [1] (setting [7]), the activity, negative = cell killing was -6.65%. Moreover, the Potency in [1] (tumour line A) is 14.1 µM (active).

Take `Cc1ccc(C(=O)c2ccc(CC(=O)O)n2C)cc1`: the Potency entry in the assay on WaGa, in the assay with C33A, with CASKI, in the assay with Es-2, in the assay with HeLa and with Hek293T was “inactive” each time. For the same compound, the Potency result with JEG-3, with OV90, with PA-1, in the assay with SKOV3, with Tov-21-G and with Tov112D was “inactive” throughout. Further, the activity, negative = cell killing is -5.11% in assay [1] (at 20 µM (top of the series), tumour line C); -9.02% in assay [1] (at 21.2 µM (top of the series), tumour line B); -3.08% in assay [1] (at 21.2 µM (top of the series), tumour line D); -10.3% in assay [1] (at 21.3 µM (top of the series), tumour line A).

Regarding `c1ccc2sc(SN3CCOCC3)nc2c1`, the Potency result in the assay with WaGa, in the assay with C33A, in the assay with CASKI, with Es-2, in the assay with HeLa and in the assay with Hek293T was “inactive” each time. In addition, the Potency result in the assay with JEG-3, in the assay with OV90, with PA-1, in the assay on Tov-21-G, with Tov112D and in the assay with astro was “inactive” throughout. For the same compound, the results for the activity, negative = cell killing in assay [1] (setting [4]), in assay [1] (setting [5]) and in assay [1] (setting [7]) were -16.5%, -19.8% and -23.9%, respectively.
